BL2 CD40 inh = CD40 pathway inhibition in BL2 cells | BL2 NF-kB luciferase reporter, CD40L-induced, 4 h | inhibition, % at 10 µM | actives 0.94% (n = 83,000);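 active = mean inhibition of at least 50% with a set share of replicates also reaching that level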;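 note: 0% = neutral control wells and 100% = IKK inhibitor VII at 50 µM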
* hit, by the source's call; ! = not confirmed by another sample; [ ] = another dose, or the depositor's remark. This is one part of a sample in which hits are shown more often than they occur.

SMILES | BL2 CD40 inh
C[C@H](CO)N1C[C@H](C)[C@H](CN(C)Cc2ccc(Oc3ccccc3)cc2)OCc2ccccc2-c2ccccc2C1=O | 57*[25 µM]
C=C1C(=O)OC2C1CCC(C)C1C=CC(=O)C12C (stereo not given) | 25
COCC(=O)N1CCC2(CC1)CN[C@H](CO)c1c2c2ccc(OC)cc2n1C | 0[25 µM]
CCCNC(=O)C[C@@H]1CC[C@@H]2[C@@H](COc3ccc(NC(=O)NCCC)cc3C(=O)N2C)O1 | 3
COc1ccc(S(=O)(=O)N(C)C[C@@H]2Oc3ccc(NC(=O)Nc4ccc(C(F)(F)F)cc4)cc3C(=O)N([C@@H](C)CO)C[C@@H]2C)cc1 | 77*[25 µM]
O=C(C1CC1)N1C[C@@H]2N[C@H](C1)C2c1ccc(-c2cccc(F)c2)cc1 (stereo not given in full) | 60*!
C/C=C/c1ccccc1[C@H]1[C@@H](C#N)N(C(=O)c2cccnc2)[C@@H]1CO | -1[25 µM]
O=[N+]([O-])c1cccc2cnccc12 | 11
O=C(NC(=S)/C(=C1\CCCCCN1)[N+](=O)[O-])c1ccccc1 | 72*
CO[C@H]1CN(C)C(=O)c2cc(NS(C)(=O)=O)ccc2OC[C@H](C)N(C(=O)C2CCCC2)C[C@@H]1C | -19
Nc1ncnc(Nc2ccccn2)c1[N+](=O)[O-] | 8
COc1ccc(OCC(=O)OCC(=O)N2C(C)CCCC2C)cc1 (stereo not given) | 7
CC1CC(C)(C)Nc2ccc(N=O)cc21 (stereo not given) | 23
C[C@@H]1CN([C@@H](C)CO)C(=O)Cc2cc(NC(=O)CCC(F)(F)F)ccc2O[C@@H]1CN(C)CC1CC1 | 2[25 µM]
Cc1cc(C(=O)COC(=O)c2ccc3c(c2)OCO3)c(C)n1Cc1cccs1 | -50
C[C@H]1CN([C@@H](C)CO)C(=O)c2c(c3ccccc3n2C)-c2ccccc2CO[C@@H]1CN(C)C(=O)C1CC1 | -4
COc1ccc(C(=O)NCC2CCCN2S(=O)(=O)c2ccccc2)cc1OC (stereo not given) | 3
Nc1c(C(=O)N2CCCC2)sc2nc3c(cc12)CCCCCC3 | -97
O=C(/C=C/c1ccccc1)COC(=O)c1ccccc1 | -17
O=C(C[C@H]1C[C@H]2c3cc(NC(=O)C4CCC4)ccc3O[C@H]2[C@@H](CO)O1)NCCc1ccccc1 | -9[25 µM]
COc1ccc2oc(-c3ccncc3)cc(=O)c2c1 | -49
CCc1nnc(NC(=O)c2cc3c(s2)CCCCC3)s1 | -59
Cc1c(C(=O)OCC(=O)NC(=O)NC2CCCCC2)cccc1[N+](=O)[O-] | 0
C[C@H](CO)N1C[C@H](C)[C@@H](CN(C)S(=O)(=O)c2ccccc2)Oc2ccc(NC(=O)Nc3ccccc3)cc2C1=O | 1
O=C(CCN1CCC(c2ccccc2)C1)c1ccc2c(c1)OCCO2 (stereo not given) | 45*
SMILES | BL2 CD40 inh
O=C(Nc1ccc2c(c1)OCCO2)c1cc2ccccc2o1 | 33
CC(C)(C)OC(=O)COc1cc(OCC(=O)OC(C)(C)C)c2c(=O)cc(-c3ccccc3)oc2c1 | 57*!
COCC(=O)N1[C@H](C#N)[C@H](c2ccc(C#Cc3ccccc3F)cc2)[C@@H]1CO | -40[25 µM]
C[C@H](CO)N1C[C@H](C)[C@H](CN(C)C(=O)NC2CCCCC2)Oc2ccc(N(C)C)cc2CC1=O | 2[25 µM]
CCn1cc(S(=O)(=O)Nc2ccc3c(c2)OCCO3)cn1 | 76*
O=C(c1ccc(F)cc1)N(CC1CCC1)C[C@@H]1N[C@H](CO)[C@@H]1c1ccccc1 | 7[25 µM]
C[C@H]1CN([C@@H](C)CO)C(=O)c2c(c3ccccc3n2C)-c2ccccc2CO[C@@H]1CN(C)S(=O)(=O)c1cccc(F)c1 | 5
O=C(CN1C(=O)c2cccc([N+](=O)[O-])c2C1=O)OCC(=O)N1CCCCC1 | 61*
N#C[C@@H]1[C@H](c2ccccc2-c2cccc(F)c2)[C@@H](CO)N1C(=O)NC1CCCCC1 | 15[25 µM]
COc1ccc2oc(C(=O)NCC(c3ccco3)N(C)C)c(C)c2c1 (stereo not given) | 1
N#C[C@@H]1N[C@H](CO)[C@@H]1c1ccc(C#CC2CCCC2)cc1 | -10
CCOC(=O)N=S(N)(=O)c1ccccc1 (stereo not given) | 4
[O-]C(=C(C(=S)Nc1cccc2ccccc12)[n+]1ccccc1)c1ccc2c(c1)OCCO2 | 55*
COC(=O)c1ccccc1NC(=O)c1noc2c1CCCC2 | -15
COc1cc(OC)c(C(=O)OCC(=O)Nc2c(C)n(C)n(-c3ccccc3)c2=O)cc1OC | 10
C(=NN1CCCCCC1)c1ccc2ccccc2n1 | 77*
O=C(Cc1ccccn1)N[C@@H]1C=C[C@H](CC(=O)N2CCCCC2)O[C@@H]1CO | 4
C[C@@H]1CN([C@H](C)CO)C(=O)CCCn2nncc2CO[C@@H]1CN(C)Cc1ccccc1C(=O)O | 11[25 µM]
CCCC#Cc1ccc2c(c1)[C@@H]1[C@@H](CCN1S(=O)(=O)c1ccc(C)cc1)[C@@H](CO)N2C | -13[25 µM]
Clc1ccc(C[n+]2cc(-c3ccccc3)n3c2CCCCC3)c(Cl)c1 | 65*
CCOC(=O)C1CCN(C(=O)c2cccs2)CC1 | 9
C[C@H]1CN([C@@H](C)CO)C(=O)c2ccccc2-c2ccccc2CO[C@@H]1CN(C)Cc1ccccc1C(F)(F)F | 66*[25 µM]
COc1ccc2c3c(n(C)c2c1)[C@@H](CO)N(C(=O)Nc1ccc(F)cc1)CC31CCN(C(=O)c2ccc3c(c2)OCO3)CC1 | 30[25 µM]
COc1ccc(CCNC(=O)COC(=O)c2cccs2)cc1 | 1
N#Cc1cccc(-c2ccc3c(c2)[C@H]2[C@H](CCN2C(=O)CN2CCOCC2)[C@@H](CO)N3)c1 | -7[25 µM]
SMILES | BL2 CD40 inh
N#Cc1cccc(-c2ccc3c(c2)[C@H]2[C@H](CCN2C(=O)CN2CCOCC2)[C@H](CO)N3)c1 | -19[25 µM]
Cc1cc(C(=O)N2CCN(c3ccccc3Cl)CC2)c(C)o1 | 78*
C[C@@H]1CN([C@@H](C)CO)C(=O)c2cccc(NC(=O)C3CCCCC3)c2O[C@H]1CN(C)S(C)(=O)=O | -12[25 µM]
CCCCCCCCCCCCCCCC(=O)C1C(=O)OC(CO)C1=O (stereo not given) | -13[25 µM]
O=C(C1CCCC1)N1C[C@@H]2N[C@H](C1)C2c1ccc(-c2cccc(F)c2)cc1 (stereo not given in full) | 8
C[C@H](CO)N1C[C@H](C)[C@H](CN(C)C(=O)Nc2ccccc2C(F)(F)F)OCc2ccccc2-c2c(n(C)c3ccccc23)C1=O | 38[25 µM]
COc1ccccc1-c1ccc([C@@H]2[C@@H](C#N)N[C@@H]2CO)cc1 | 7[25 µM]
CC(=O)N1C[C@@H]2C(c3ccccc3)[C@H](C1)N2CC(F)(F)F (stereo not given in full) | -7
N#C[C@@H]1[C@H](c2ccc(C#Cc3ccccc3F)cc2)[C@@H](CO)N1C(=O)C1CCC1 | 81*
COC(=O)c1ccc(CN2CC(=O)N3[C@@H](CO)[C@@H](c4ccc(Br)cc4)[C@@H]3C2)cc1 | 4
CCc1ccc2oc(-c3ccc(OC)cc3)cc(=Nc3c(C)n(C)n(-c4ccccc4)c3=O)c2c1 | 50*
O=C(CN1CCCC1)N1c2ccccc2Sc2ccccc21 | 1
CN(C)C(=O)C[C@@H]1C[C@@H]2c3cc(NC(=O)Nc4ccc(F)cc4)ccc3O[C@@H]2[C@@H](CO)O1 | 7[25 µM]
c1ccc(-c2nc3ccccc3s2)nc1 | -84
O=C(Nc1cc(F)ccc1F)N1CC(=O)N2[C@H](C1)[C@@H](c1ccc(C#CC3CCCC3)cc1)[C@@H]2CO | 2
